Shown are actives, neighbours in structure and some others; about 4.3% of the full set was active somewhere.
NALP1 yeast inh: blocks the NALP1 inflammasome reconstituted in yeast; S. cerevisiae NALP1/ASC/caspase-1 growth, X-gal OD620, 72 h; inhibition, % at 10 µM; actives 0.61% (n = 280,000); AID 2071; in the data active = inhibition mostly above about 24%, no sharp cut-off; inactive = mostly below about 32%
Yeast superoxide: lowers age-related superoxide in aged yeast cells; S. cerevisiae aged cells, superoxide DHE fluorescence; active compounds read low; superoxide response (% of plate mean), % at 10 µM; actives 0.18% (n = 330,000);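 active = superoxide response under a set limit, about three screen SD below normal, cut at about 65% in these data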;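 also: yeast aged for seven days with compound at 30 °C before DHE staining; 100% = average MFI of all compound-treated wells on the plate with controls excluded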
NR3A LBD binder: modulators (binders) of human NR3A ligand-binding domain; Tm shift relative to glycine control, % at 25 µM; actives 2.5% (n = 340,000); NR3A LBD differential scanning fluorimetry, Tm shift; 0% = protein alone, 100% = glycine-bound protein;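 active = melting temperature shift of at least 10% of the positive control shift, at one fixed dose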
UBC13 polyUb: blocks human UBC13 polyubiquitin chain formation | P61088 | TR-FRET | inhibition, % at 20 µM | actives 0.47% (n = 330,000); in the data active = inhibition above about 45%, passing the limit was not always enough; inconclusive = no clear call, values can overlap the other calls
Target sequence (P61088 whole entry, looked up): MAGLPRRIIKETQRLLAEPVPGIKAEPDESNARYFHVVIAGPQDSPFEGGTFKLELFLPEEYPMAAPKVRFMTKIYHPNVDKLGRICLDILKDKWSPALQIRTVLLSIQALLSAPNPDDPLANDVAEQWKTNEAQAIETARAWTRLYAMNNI
dFosB act: enhances mouse delta FosB homodimer DNA binding; P13346; actives 0.99% (n = 340,000); purified delta FosB, TAMRA-CDK5 oligo fluorescence polarization; percent of positive-control signal above neutral wells; activation, % at 25 µM;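 active = mean activation above about 17%, with every replicate also reaching it, limit read from the data, passing the limit was not always enough; inconclusive = only one of the two conditions met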
Target sequence (P13346 whole entry, looked up): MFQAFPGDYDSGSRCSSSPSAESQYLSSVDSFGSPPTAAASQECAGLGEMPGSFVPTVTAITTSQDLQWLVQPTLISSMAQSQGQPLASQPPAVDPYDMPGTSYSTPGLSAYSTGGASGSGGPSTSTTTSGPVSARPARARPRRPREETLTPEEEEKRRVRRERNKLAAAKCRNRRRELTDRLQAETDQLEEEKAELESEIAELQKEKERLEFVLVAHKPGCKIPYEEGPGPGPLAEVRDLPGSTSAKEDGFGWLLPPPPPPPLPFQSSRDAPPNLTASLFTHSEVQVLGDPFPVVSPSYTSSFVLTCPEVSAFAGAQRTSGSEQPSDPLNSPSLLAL
Numbers without * were called inactive; ? = inconclusive; . = no result shown.

SMILES	NALP1 yeast inh	Yeast superoxide	NR3A LBD binder	UBC13 polyUb	dFosB act
CCc1ccccc1NC1c2ccccc2C(=O)N1c1cc(C)ccn1 (stereo unspecified)	14	67	17*	-3	0
Cc1ccc(NC(=O)CCc2nnc3ccc(N4CCC(C)CC4)nn23)nc1	8	98	0	-6	-14
O=C(NCc1ccccc1Cl)c1cnccn1	10	84	-4	2	3
O=C(CSCc1ccc(Cl)cc1)N/N=C/c1ccc(OCC(=O)Nc2ccccc2)cc1	12	99	10*	17	-3
CCN1CCN(c2c(Cl)cccc2NC(=O)c2ccc([N+](=O)[O-])o2)CC1	31*	96	.	-8	-6
O=C(/C=C/c1c[nH]c2ccccc12)c1ccccc1	47	94	24*	-8	3
O=[N+]([O-])/C=C/c1cn(Cc2ccccc2)c2ccccc12	14	105	-7	-9	-15
CC(C)c1ccc(NC(=O)CN2CCN(C(=O)C3CCCO3)CC2)cc1 (stereo unspecified)	6	103	-2	-2	2
COC(CNC(=O)C1CC(=O)N(CCc2ccc(C)cc2)C1)OC (stereo unspecified)	4	92	1	5	9
COc1ccc(S(=O)(=O)N(C)CC(=O)NCCC2=CCCCC2)cc1	-15	96	-2	1	-1
CC1CC(C)CN(CC(=O)NNC(=O)COc2ccc(Cl)cc2)C1 (stereo unspecified)	.	75	0	0	-2
O=C(Nc1ccc2oc(-c3ccncc3)nc2c1)c1ccccc1	-4	100	-7	12	-12
Cc1ccc(NC2CCCN(C(=O)CN3C(=O)CSC3=O)C2)cc1C (stereo unspecified)	-3	116	11*	-5	-12
CC(=O)N/C(=C\c1ccc(F)cc1)C(=O)NC(Cc1c[nH]c2ccccc12)C(=O)O (stereo unspecified)	15	114	14*	5	6
Cc1cc2cc(CNC(=O)c3ccc(S(=O)(=O)N4CCCC4)cc3)ccc2n1C	28	110	1	-1	-8
CC(=O)Nc1ccc(N2S(=O)(=O)c3ccccc3S2(=O)=O)cc1	4	115	11*	-10	-1
COc1ccc(S(=O)(=O)NCCc2c[nH]c3ccc(Cl)cc23)cc1	6	110	35*	14	-9
O=C(CCCOc1ccc(Cl)cc1Cl)N/N=C/c1ccco1	2	93	-5	10	-5
Nc1cnnc(N/N=C\c2ccccc2)c1Cl	.	117	0	-11	-2
O=C(Nc1cccc(Cl)c1)c1ccc2ncsc2c1	23	88	34*	10	-17
COc1cccc(N2CC(C(=O)Nc3nnc(SCC(=O)Nc4ccc(NC(C)=O)cc4)s3)CC2=O)c1 (stereo unspecified)	5	98	3	-5	4
O=C(Nc1ccc(Cl)cn1)Nc1ccc(Cl)cn1	30*	70	29*	-8	?
Cc1cc(C(=O)N/N=C/c2ccc(-c3ccccc3Cl)o2)n[nH]1	20	109	2	2	13
O=C(O)c1ccc(N/N=C/c2c[nH]c3ccccc23)cc1	1	106	10*	-9	-7
COC(=O)/C(=N/Nc1ccc(C)cc1)N1CCCc2ccccc21	46	63*	1	4	-13
SMILES	NALP1 yeast inh	Yeast superoxide	NR3A LBD binder	UBC13 polyUb	dFosB act
COc1ccc(-c2nc(CS(=O)CC(=O)NCCCN3CCOCC3)c(C)o2)cc1OC (stereo unspecified)	6	98	2	-2	1
Cc1occc1C(=O)N/N=C/c1c[nH]c2ccccc12	8	83	13*	-14	-3
CCc1nc2ccc(Cc3ccc4nc(CC)[nH]c4c3)cc2[nH]1	4	102	-1	9	2
COCCCNS(=O)(=O)c1ccc(S(=O)(=O)N2CCCC2)cc1	38*	90	1	-1	-1
COc1ccc(/C=C/c2nc(C#N)c(NCCN(C)C)o2)cc1OC	17	98	1	0	-13
C/[N+]([O-])=C\CC(=O)c1ccc(-c2ccccc2)cc1	29*	99	0	2	0
CCC(c1nnnn1CCOC)N1CCN(Cc2ccccc2OC)CC1 (stereo unspecified)	0	75	15*	-4	-7
O=S(=O)(Nc1ccc(N=Nc2ccc(O)c3ccccc23)cc1)c1ccccc1	18	116	8	-139	-4
COc1cc(NC(=O)COc2ccccc2)ccc1NC(=O)c1ccco1	25	90	-10	-4	-9
CC(=O)CSc1ccc(-c2nc3cc(C)c(C)cc3[nH]2)cn1	7	95	-3	-14	-4
COc1ccc2cc3c(N)nn(C(=O)c4ccccc4[N+](=O)[O-])c3nc2c1	6	102	-5	-27	-6
O=C(O)C1CCCN1C(=O)NC1CCCCC1 (stereo unspecified)	21	96	0	0	-3
C=CCn1c(=NC(=O)c2cc(-c3cccs3)nc3ccccc23)sc2cc(S(N)(=O)=O)ccc21	32	115	28*	26	-3
Cc1cc([N+](=O)[O-])nn1Cc1noc(C(=O)NCCc2ccccn2)n1	-22	105	-2	6	-1
O=C(Nc1cccc([N+](=O)[O-])c1)Nc1ccc2c(c1)OCCO2	11	104	29*	3	-1
COc1ccc(OC)c(S(=O)(=O)CC(O)COc2ccccc2Cl)c1 (stereo unspecified)	14	103	0	-3	-6
Cc1c(Cl)cccc1NC(=O)NCc1ccccn1	12	97	2	5	-9
CCOc1ccc(C(=O)Nc2ccc(-c3nc4ccccc4[nH]3)cc2)cc1[N+](=O)[O-]	48	100	212*	-11	-5
O=S(=O)(NCc1c(Cl)cccc1Oc1ccccc1)c1ccc(F)cc1	12	110	-13	-2	-8
COc1ccc(-c2c(-c3cc(OC)cc(OC)c3)n(C)c3ccc(-c4ccc(N(C)C)nc4)cc23)cc1	.	99	1	38	-9
CCOc1ccc(NC(=O)CNc2ccc(C)cc2Cl)cc1	-4	110	34*	6	-3
COc1cc2c(cc1OC)C(COc1cccc(C(F)(F)F)c1)NCC2 (stereo unspecified)	14	88	0	3	-2
CCCc1nnc(NC(=O)c2cc3ccccc3oc2=O)s1	40*	103	0	-7	-6
CCCCNC(=O)c1cc(-c2ccc(OC)c(OC)c2)on1	43*	79	-2	1	-7
CC(CCc1ccc(O)cc1)N(C)CCc1ccccc1 (stereo unspecified)	26*	97	-3	4	2
CCCN(CCC)CC(C)(C)NS(=O)(=O)c1ccc(Cl)cc1	9	120	1	-8	-8
Cc1c(NC(=O)Nc2cccc(C(F)(F)F)c2)c(=O)n(-c2ccccc2)n1C	-9	98	2	4	-2

Bioassay records as filed in PubChem.
